The values that follow come from PubChem BioAssay (EPA / NIEHS).

The source made the active and inactive calls. The calls were made as follows: active = hit-call score of the fitted dose curve at least 0.9, where 1 is the maximum; inactive = score below 0.9.

A short description of the experiment: CCTE_Shafer_MEA_dev_burst_duration_mean: CCTE's Neural Network Formation Assay for Mean Burst Duration, Shafer Lab (AID 2284045). The procedure:
CCTE_Shafer_MEA_dev assay is conducted using Axion Biosystems 48 well microelectrode array (MEA) plates and Maestro recording system. Each well of the MEA plate contains a grid of 16 microelectrodes embedded in the culture surface. Electrically active cells, such as neurons, can be cultured over the electrodes, and electrical activity in these cells can be recorded extracellularly. The spontaneous firing of neurons is captured from each electrode on a microsecond timescale providing both temporally and spatially precise data. […] The CCTE_Shafer_MEA_dev assay uses primary cultures of rat cortical neurons. Recordings are made on days post-plating 5, 7, 9 and 12. As these cultures mature over time, neural networks develop functional activity and form cohesive networks in which electrical activity can be highly coordinated. CCTE_Shafer_MEA_dev_burst_duration_mean is 1 of 19 assay components of the CCTE_Shafer_MEA_dev assay. It measures the average time interval from the first spike (action potential firing) to the last spike in a singe-electrode burst (temporally-clustered group of spikes) during a recording in a microelectrode array (MEA) using Axion Biosystems Maestro 768 channel amplifier with the AxIS adaptive spike detector. The mean burst duration is averaged across the actively bursting electrodes to report a well-mean value. To collapse across multiple recordings made on days post-plating 5, 7, 9 and 12, the trapezoidal area-under-the-curve of the component is calculated.Data from the assay component CCTE_Shafer_MEA_dev_burst_duration_mean was analyzed into 1 assay endpoint. This assay endpoint, CCTE_Shafer_MEA_dev_burst_duration_mean, was analyzed in the negative analysis fitting direction relative to DMSO as the negative control and baseline of activity. Using a type of functional reporter, gain or loss-of-signal activity can be used to understand electrical activity.
On the day prior to culture, each well was coated thoroughly with 150 uL of 0.05% polyethyleneimine (PEI, Sigma Cat P3143) in 50 mM HEPES (Sigma Cat H7523) at a pH of 8. The plate was incubated at 37C for one hour. PEI was rinsed out with 500 uL of sterile water three times. Plates were stored at 4C until the day of culture. This culture was plated at a seeding density of 1.5 x 10^5 cells/well on a 48-well MEA plate, prepared as described above. Cells were administered via a 25 uL media/laminin ([…]; Sigma Cat L2020-1MG) drop directly onto the microelectrode array, as adding the cells with the laminin results in better attachment than pre-coating with laminin. After 2 hours, an additional 475 uL of cortical media was added and the cells returned to the incubator. Exposure starts at day 0 of plating and is continued over twelve days of network development until the experiment is terminated. Cells are fed with fresh medium on DIV 5 and 9, following the recordings on those days. The entire volume of media in the well is exchanged and any vehicle or compound treatment is renewed. Complete details are found in OP-NHEERL/ISTD/SBB/TJS/2015-03-r0 (available on request, email shafer.tim@epa.gov). Measurement of the electrical activity is non-invasive, and recordings can be made from the same plate over multiple different days of the culture. In cortical neurons, this allows for the measurement of extracellular action potentials over the period during which networks form in the MEA plate.
Turning to `CCC(C)(C)C(=O)O[C@H]1C[C@@H](C)C=C2C=C[C@H](C)[C@H](CC[C@@H]3C[C@@H](O)CC(=O)O3)[C@H]21`, the molecule was called inactive. As for `CC[C@H]1OC(=O)[C@H](C)[C@@H](O[C@H]2C[C@@](C)(OC)[C@@H](O)[C@H](C)O2)[C@H](C)[C@@H](O[C@@H]2O[C@H](C)C[C@H](N(C)C)[C@H]2O)[C@](C)(O)C[C@@H](C)C(=O)[C@H](C)[C@@H](O)[C@]1(C)O`, the entry is “inactive”. As to `Cn1c(=O)c2c(ncn2C)n(C)c1=O`, the call was inactive. With `CC[C@H](C)C(=O)O[C@H]1C[C@@H](C)C=C2C=C[C@H](C)[C@H](CC[C@@H]3C[C@@H](O)CC(=O)O3)[C@H]21`, the call was inactive. As for `CNCc1ccc(NC(=O)c2c[nH]c3c2C(=O)CCC3)cc1`, the entry is “inactive”; as for `NC(=O)NO`, “inactive”.

Take `Nc1nc2ncc(CNc3ccc(C(=O)N[C@@H](CCC(=O)O)C(=O)O)cc3)nc2c(=O)[nH]1`: the call was inactive.

Consider `O=C1CCC(N2C(=O)c3ccccc3C2=O)C(=O)N1` (stereo not given), for which the molecule was called inactive. The value for `COc1ccc(-n2nc(C(F)F)cc2-c2ccc(S(C)=O)cc2)cc1` (stereo not given) was “inactive”; that for `O=P(OC(CCl)CCl)(OC(CCl)CCl)OC(CCl)CCl` was “inactive”.
